# Measurements as given in PubChem BioAssay.
# Active and inactive are the calls of the source.
# Key:
# [1] = optical density shifts of acrAB sulA E. coli – strain DRC41, OD650, 48 h, E. coli filamentation inducer project, primary screen (AID 1152); conditions: higher = more signal, called active from +8 up or from −8 down;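 also: E. coli MC1000 strain DRC41 lacking acrAB efflux pump and sulA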
# [2] = probe aLefty1 binding on compound microarray – biochemical, small-molecule microarray, 635/667 nm fluorescence, primary screen (AID 1153); conditions: higher = more signal;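 also: score merges spot fluorescence with signal-to-noise ratio from the scanned slide images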
# [3] = plasmodial surface anion channel blockers, osmotic lysis – cell-based, P. falciparum Indochina, OD700, 1 h, primary screen (AID 1154); conditions: P. falciparum Indochina infected RBC osmotic lysis, higher = more signal, called active from +8 up or from −8 down
# [4] = plasmodial surface anion channel blockers, osmotic lysis – cell-based, P. falciparum Indochina, OD700, 2 h, primary screen (AID 1155);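 also: lysis reports solute entry through the parasite surface anion channel PSAC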; conditions: P. falciparum Indochina infected erythrocytes, higher = more signal, called active from +8 up or from −8 down
# [5] = changes in parasitized red cell lysis, either direction – P. falciparum Indochina, OD700, 3 h, PSAC antagonist project, primary screen (AID 1156); conditions: P. falciparum-infected erythrocytes, osmotic lysis, higher = more signal, called active from +8 up or from −8 down
# [6] = plasmodial surface anion channel blockers, osmotic lysis – cell-based, P. falciparum Indochina, OD700, 18 h, primary screen (AID 1157); conditions: P. falciparum Indochina infected erythrocytes, osmotic lysis OD700, 18 h; higher = more signal, called active from +8 up or from −8 down
# [7] = S6 kinase pathway phospho-S6 level changes – cell-based, A549, cytoblot, luminescence, serum-stimulated, primary screen (AID 1158); conditions: 5 h, higher = more signal;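 also: serum-stimulated A549 lung adenocarcinoma cells; signal is phosphorylated S6 detected by cytoblot immunostaining with HRP secondary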
# [8] = target: NADPH oxidase 2 (Homo sapiens) (UniProt P04839); experiment: compounds shifting NOX2 Amplex Red fluorescence – cell-based, HEK293-NOX2, PMA-stimulated, NOX inhibitor project, primary screen (AID 1159); conditions: 45 min, higher = more signal, called active from +8 up or from −8 down; also: test concentration not given here
# [9] = target: NADPH oxidase 4 (Homo sapiens) (UniProt Q9NPH5); experiment: compounds shifting NOX4 Amplex Red fluorescence – cell-based, HEK293-NOX4, tetracycline-induced, NOX inhibitor project, primary screen (AID 1160); conditions: HEK293-NOX4, Amplex Red H2O2 fluorescence, 45 min; higher = more signal, called active from +8 up or from −8 down
# [10] = target: NADPH oxidase 5 (Homo sapiens) (UniProt Q96PH1); experiment: compounds shifting NOX5 Amplex Red fluorescence – cell-based, HEK293-NOX5, NOX inhibitor project, primary screen (AID 1161); conditions: HEK293-NOX5, ionomycin, 45 min, higher = more signal
# [11] = compound effects on lung adenocarcinoma cell viability – A549, calcein-AM fluorescence, 48 h, basal, profiling panel (AID 1162); conditions: higher = more signal; also: test concentration not given here
# [12] = compound effects on differentiated 3T3-L1 adipocyte viability – cell-based, 3T3-L1 adipocytes, calcein-AM fluorescence, 48 h, basal, profiling panel (AID 1163); conditions: 3T3-L1 adipocytes viability, higher = more signal; also: test concentration not given here
# [13] = compound effects on hepatocellular carcinoma cell viability – HepG2, calcein-AM fluorescence, 48 h, basal, profiling panel (AID 1164); conditions: higher = more signal; also: test concentration not given here
# [14] = compound effects on multiple myeloma cell viability – MM1S, calcein-AM fluorescence, 48 h, basal, profiling panel (AID 1165); conditions: higher = more signal; also: test concentration not given here
# [15] = calcein-AM signal in unstimulated myeloma cells – cell-based, calcein-AM fluorescence, 48 h, PK04 Diversity Set, profiling panel (AID 1166); conditions: RPMI8226 myeloma viability, higher = more signal;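 also: cells grown under basal conditions without added stimulus; test concentration not given here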
# [16] = JC-1 mitochondrial signal, unstimulated HepG2 cells – cell-based, JC-1 fluorescence, 24 h, 100 nL compound, profiling panel (AID 1167); conditions: HepG2 mitochondrial potential, higher = more signal; also: test concentration not given here
# [17] = JC-1 mitochondrial signal, unstimulated adipocytes – cell-based, JC-1 fluorescence, 3T3-L1 adipocytes, 24 h, 100 nL compound, profiling panel (AID 1168); conditions: JC-1 mitochondrial fluorescence, higher = more signal, called active from +8 up or from −8 down; also: test concentration not given here
# [18] = JC-1 mitochondrial signal, unstimulated myeloma cells – cell-based, JC-1 fluorescence, RPMI8226, 24 h, 100 nL compound, profiling panel (AID 1169); conditions: JC-1 mitochondrial potential fluorescence, higher = more signal; also: test concentration not given here
# [19] = JC-1 mitochondrial signal, unstimulated MM1S myeloma – cell-based, JC-1 fluorescence, 24 h, 100 nL compound, profiling panel (AID 1170); conditions: MM1S mitochondrial potential, higher = more signal; also: test concentration not given here
# [20] = resazurin metabolic signal in A549 cells – cell-based, resazurin fluorescence, 24 h, PK04 Diversity Set, profiling panel (AID 1171); conditions: A549 viability, higher = more signal, called active from +8 up or from −8 down; also: test concentration not given here
# Chain of NADPH oxidase 2 (Homo sapiens) (P04839 whole entry, looked up): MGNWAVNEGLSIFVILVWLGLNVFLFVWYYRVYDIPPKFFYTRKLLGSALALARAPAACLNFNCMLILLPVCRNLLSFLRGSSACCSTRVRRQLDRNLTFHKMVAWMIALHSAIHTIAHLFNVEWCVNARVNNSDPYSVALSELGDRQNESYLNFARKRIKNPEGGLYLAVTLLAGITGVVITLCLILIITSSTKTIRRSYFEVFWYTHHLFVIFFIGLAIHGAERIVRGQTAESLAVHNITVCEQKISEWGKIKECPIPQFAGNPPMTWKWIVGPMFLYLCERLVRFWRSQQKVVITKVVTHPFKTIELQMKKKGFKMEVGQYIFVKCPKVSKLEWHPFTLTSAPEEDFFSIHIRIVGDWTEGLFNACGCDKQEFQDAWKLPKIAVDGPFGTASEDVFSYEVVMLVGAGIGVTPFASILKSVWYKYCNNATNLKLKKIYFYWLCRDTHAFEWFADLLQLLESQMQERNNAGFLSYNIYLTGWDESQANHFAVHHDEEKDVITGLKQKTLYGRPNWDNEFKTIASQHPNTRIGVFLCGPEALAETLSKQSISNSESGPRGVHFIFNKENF
# Chain of NADPH oxidase 4 (Homo sapiens) (Q9NPH5 whole entry, looked up): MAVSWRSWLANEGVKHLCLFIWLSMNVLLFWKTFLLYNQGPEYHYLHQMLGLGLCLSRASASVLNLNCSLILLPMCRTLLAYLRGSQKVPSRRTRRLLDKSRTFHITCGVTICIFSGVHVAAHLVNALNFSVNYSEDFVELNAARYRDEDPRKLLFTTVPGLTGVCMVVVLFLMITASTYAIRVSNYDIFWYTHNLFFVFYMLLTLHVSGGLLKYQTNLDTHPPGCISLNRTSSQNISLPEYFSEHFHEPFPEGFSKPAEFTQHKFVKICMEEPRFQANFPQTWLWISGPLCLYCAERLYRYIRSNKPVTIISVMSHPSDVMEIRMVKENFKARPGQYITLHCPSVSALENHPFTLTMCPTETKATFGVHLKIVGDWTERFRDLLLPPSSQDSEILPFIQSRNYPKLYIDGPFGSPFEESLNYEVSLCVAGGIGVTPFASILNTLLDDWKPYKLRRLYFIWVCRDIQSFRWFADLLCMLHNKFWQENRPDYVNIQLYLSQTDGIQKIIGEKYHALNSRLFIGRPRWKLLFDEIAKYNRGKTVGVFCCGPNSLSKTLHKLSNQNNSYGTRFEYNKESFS
# Chain of NADPH oxidase 5 (Homo sapiens) (Q96PH1 whole entry, looked up): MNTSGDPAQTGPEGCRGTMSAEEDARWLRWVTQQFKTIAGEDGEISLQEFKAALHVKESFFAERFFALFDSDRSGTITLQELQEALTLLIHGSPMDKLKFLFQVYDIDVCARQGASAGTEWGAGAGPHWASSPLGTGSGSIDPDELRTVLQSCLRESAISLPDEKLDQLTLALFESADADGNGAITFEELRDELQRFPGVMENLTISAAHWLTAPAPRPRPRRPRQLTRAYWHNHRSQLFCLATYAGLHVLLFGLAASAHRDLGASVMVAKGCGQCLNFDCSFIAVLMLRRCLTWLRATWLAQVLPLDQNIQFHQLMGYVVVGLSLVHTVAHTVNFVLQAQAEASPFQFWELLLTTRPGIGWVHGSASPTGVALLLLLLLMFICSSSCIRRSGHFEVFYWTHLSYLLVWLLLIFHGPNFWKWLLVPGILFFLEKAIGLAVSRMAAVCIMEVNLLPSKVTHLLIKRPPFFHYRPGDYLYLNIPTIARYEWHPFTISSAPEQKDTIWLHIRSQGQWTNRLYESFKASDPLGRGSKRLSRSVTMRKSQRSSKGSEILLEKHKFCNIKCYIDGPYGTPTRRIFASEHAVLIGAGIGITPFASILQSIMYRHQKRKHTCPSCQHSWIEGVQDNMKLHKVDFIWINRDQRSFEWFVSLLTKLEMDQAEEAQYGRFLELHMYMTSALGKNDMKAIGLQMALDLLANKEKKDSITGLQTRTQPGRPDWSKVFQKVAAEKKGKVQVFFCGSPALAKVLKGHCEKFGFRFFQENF
SMILES,z-score [1],composite z-score [2],z-score [3],z-score [4],z-score [5],z-score [6],z-score [7],z-score [8],z-score [9],z-score [10],z-score [11],z-score [12],z-score [13],z-score [14],z-score [15],z-score [16],z-score [17],z-score [18],z-score [19],z-score [20]
CCOC(=O)[C@H](CC(C)C)NC(=O)CCC1CC(OC(=O)NCc2cccc3ccccc23)CC2(CCCC(COC(=O)NCc3cccc(C(F)(F)F)c3)O2)O1 (stereo not given in full),0.366 (inactive),-0.144,-0.406 (inactive),-0.0787 (inactive),0.976 (inactive),0.613 (inactive),0.273,0.176 (inactive),0.794 (inactive),0.259,-0.442,-0.302,0.8,0.484,0.38,0.936,0.346 (inactive),0.0118,-0.851,-0.75 (inactive)
COC(=O)CC=C[C@@H](C)[C@H](OCc1cccc(-c2ccccc2)c1)C1CCCCC1,-0.249 (inactive),-0.289,1.56 (inactive),1.02 (inactive),0.0674 (inactive),0.367 (inactive),-0.484,-0.491 (inactive),0.228 (inactive),-0.471,0.687,-0.328,-0.0634,-1.92,-0.771,-0.579,0.57 (inactive),-0.165,-0.172,0.2 (inactive)
CCOC(=O)CCN1C(=O)[C@H]2[C@H]3[C@H](O)[C@H](O)CC(=NOCc4ccccc4)[C@H]3CC[C@H]2C1=O,1.02 (inactive),0.914,3.06 (inactive),0.939 (inactive),-0.35 (inactive),0.451 (inactive),-0.578,-0.43 (inactive),0.622 (inactive),0.279,0.14,-1.08,-0.416,0.0807,-0.273,0.239,0.392 (inactive),-0.508,-1.22,-0.553 (inactive)
CCc1cc2c(nc1CC)CCN(CCC(C)=NO[C@H](C)c1cn([C@@H]3COC[C@H]3O)nn1)C2,0.211 (inactive),0.199,1.34 (inactive),0.72 (inactive),0.322 (inactive),0.367 (inactive),-0.656,-0.539 (inactive),-0.138 (inactive),0.779,0.821,-0.744,1.75,0.546,-0.329,0.338,0.367 (inactive),-0.121,-0.676,-0.574 (inactive)
CO[C@H]1COC(=O)CC=C[C@@H](C)[C@H](OC)COC(=O)CCC[C@@H]1C,0.398 (inactive),-0.216,-0.674 (inactive),-1.22 (inactive),-0.518 (inactive),-2.08 (inactive),-0.0645,0.00516 (inactive),0.612 (inactive),0.863,-0.71,-0.0523,0.0225,0.0987,0.102,-0.639,-0.399 (inactive),-0.509,-0.135,0.795 (inactive)
CO[C@@H]1COC(=O)[C@@H](C)NC(=O)CC=C[C@@H](C)[C@H](NS(=O)(=O)c2ccc(C)cc2)COC(=O)[C@H](C)NC(=O)CC=C[C@H]1C,0.69 (inactive),-0.145,0.079 (inactive),-0.121 (inactive),-0.361 (inactive),-0.0378 (inactive),-0.363,0.931 (inactive),0.649 (inactive),-0.165,0.458,0.177,0.196,-0.0848,-0.036,-0.125,-0.172 (inactive),0.51,0.468,1.33 (inactive)
O=C1[C@H]2[C@H]3[C@H](O)[C@H](O)CC(=NOCc4ccccc4)[C@@H]3CC[C@H]2C(=O)N1C[C@@H]1CCCO1,0.516 (inactive),-0.28,-0.132 (inactive),0.141 (inactive),-0.335 (inactive),0.305 (inactive),-0.0701,0.434 (inactive),0.531 (inactive),0.102,-0.0287,-0.444,-0.581,0.229,-0.812,-1.01,0.577 (inactive),-0.944,-0.28,0.232 (inactive)
CC(CCN1CCCCc2nc(C)c(C)cc21)=NOC[C@@H](O)COCc1ccco1,0.721 (inactive),-0.0559,1.56 (inactive),0.279 (inactive),0.876 (inactive),0.343 (inactive),0.327,-1.07 (inactive),-0.199 (inactive),-0.153,0.224,0.0279,-0.437,0.0805,-1.05,-1.43,-1.47 (inactive),0.854,-0.797,-0.701 (inactive)
CCOC(=O)NN=C1C[C@@H](O)[C@@H](O)[C@@H]2[C@@H]3C(=O)N(Cc4ccc5c(c4)OCO5)C(=O)[C@@H]3CC[C@H]12,0.245 (inactive),-0.239,5.49 (inactive),0.756 (inactive),0.41 (inactive),0.476 (inactive),-0.4,-3.49 (inactive),-0.0101 (inactive),-0.598,-0.257,-0.132,0.473,0.457,-0.0903,-0.268,-0.754 (inactive),0.386,-1.34,-0.027 (inactive)
